Results published in PubChem BioAssay (NCATS).
Records with an inconclusive call do not appear. Unmarked numbers belong to inactive results. The call rests on the fitted dose curve; in most records, active means well fitted cell-killing curve with a large enough effect; inconclusive means small, poorly fitted or top-dose-only effect; inactive means no such curve, though single readings can be large or run the other way.

assay: qHTS of pediatric cancer cell lines to identify multiple opportunities for drug repurposing: Primary screen for Rh41 cells (AID 1347108); conditions: Rh41 rhabdomyosarcoma viability, CellTiter-Glo luminescence, 48 h; series mostly up to 46 µM; activity change, negative = cytotoxic: at the top concentration;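 further: luminescence drop marks cytotoxic hits; nearly all actives have a fitted effect of over 70% in size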
Procedure, shortened: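 Following a 5-hour attachment period, cells at 500-1,000/well received compounds and were cultured for 48 hours. CellTiter-Glo was added and luminescence read to estimate viable, metabolically active cells.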

SMILES | activity change, negative = cytotoxic [%]
CN1C(=O)CN=C(c2ccccc2)c2cc([N+](=O)[O-])ccc21 | 19.9
CN1C(=O)CN=C(c2ccccc2)c2cc(Cl)ccc21 | -19.8
O=C(N[C@H]1N=C(c2ccccc2F)c2cccc3c2N(CC3)C1=O)c1cc2ccccc2[nH]1 | 16.2
CN1CCc2cc(Cl)c(O)cc2[C@H]2c3ccccc3CC[C@@H]21 | -6.28
CC(Cc1ccccc1)NCc1ccccc1Cl (stereo not drawn) | -10.1
C[C@]12C=CC(=O)C=C1CC[C@@H]1[C@@H]2CC[C@@]2(C)[C@H]1CC[C@]2(C)O | 0.899
C[C@]12CC[C@H]3[C@@H](CCC4=CC(=O)CC[C@@]43C)[C@@H]1CC[C@@H]2C(=O)O | 27.4
CCOC(=O)c1ncn2c1CN(C)C(=O)c1c(I)cccc1-2 | 22.3
ClCCCN1CCN(c2cccc(Cl)c2)CC1 | 14.1
C[C@H](N)[C@H](O)c1ccc(O)c(O)c1 | 1.38
NC(=O)CN1CCCC1=O | 24.3
C[C@H]1C(=O)O[C@@H]2CCN3CC=C(COC(=O)[C@](C)(O)[C@]1(C)O)[C@H]23 | 10.8
COP(=O)(OC)OC=C(Cl)Cl | 22.7
